# IP6K1 inhibitor – IP6K1 kinase inhibition; Q92551; IP6K1 kinase, ADP-Glo luminescence, 2 h; active compounds read low; activity change, % (series mostly up to about 58 µM); 140,000 compounds, 0.81% hits; AID 1645851; in the data active = activity change below about -25%
# Target sequence (Q92551 whole entry, looked up): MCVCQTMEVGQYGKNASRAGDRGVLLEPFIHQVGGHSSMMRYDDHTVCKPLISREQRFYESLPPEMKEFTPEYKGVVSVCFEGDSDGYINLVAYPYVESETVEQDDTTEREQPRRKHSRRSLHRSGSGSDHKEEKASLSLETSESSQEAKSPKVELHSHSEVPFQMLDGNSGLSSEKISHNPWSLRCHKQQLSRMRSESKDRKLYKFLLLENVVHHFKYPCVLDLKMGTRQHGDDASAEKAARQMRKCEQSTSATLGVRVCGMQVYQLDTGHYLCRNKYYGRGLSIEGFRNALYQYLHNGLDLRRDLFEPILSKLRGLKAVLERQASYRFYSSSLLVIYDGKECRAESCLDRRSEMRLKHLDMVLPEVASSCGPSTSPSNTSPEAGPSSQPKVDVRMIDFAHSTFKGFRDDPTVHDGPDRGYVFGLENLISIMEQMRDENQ
#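 ADP-Glo luminescence measures ADP made by human IP6K1 during a 2 h RT reaction with ATP/IP6 (mix at 1.3 mM/130 uM); top library doses 57.5 and 19.1 uM final.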
# KDM5B inhibitor – inhibitors of human KDM5B histone demethylase; Q9UGL1; KDM5B demethylase, FDH-coupled NADH fluorescence (FDH is formaldehyde dehydrogenase); Potency, µM (titrated, usually from 57.7 µM), most hits filed as inhibitors; 220,000 compounds, 2.6% hits; AID 1347165; active = well fitted inhibition curve with a large enough effect; inconclusive = small, poorly fitted or top-dose-only effect; inactive = no such curve, though single readings can be large or run the other way; note: nearly all actives have a fitted effect of over 70% in size
#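 Coupled FDH/NAD⁺ fluorescence readout. KDM5BΔAP 200 nM final; compound titration, 10 min RT preincubation; substrate mix 12.5 µM H3K4me3, 25 µM 2-OG, 50 µM Fe(II), 100 µM ascorbate, 0.25 mM NAD⁺, 0.25 U/mL FDH; ΔRFU over 30 min.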
# Hits are given with their value; . = inactive; ? = inconclusive; / = no result shown. An excerpt weighted towards active compounds, which were near 2.7% of everything screened.
SMILES,IP6K1 inhibitor,KDM5B inhibitor
CCOc1ccc(-n2c(SCC(=O)OC)nc3ccccc3c2=O)cc1,/,.
Cc1ccc(SCC(=O)NC(C)(C#N)C2CC2)c(C)c1 (stereo unspecified),/,.
COc1ccc(-c2ccc(CCC(=O)O)n2NC(=O)c2ccccc2Cl)cc1,/,.
COCCNc1nc(NCc2ccccc2OC)c2cnn(C)c2n1,.,?
CC(=O)Nc1ccc(-c2c(-c3cccc(C)c3)nn(-c3ccc(F)cc3)c2OC(C)=O)cc1,.,25µM
CC1CCCN(C(=O)COC(=O)COc2ccc(C#N)cc2)C1 (stereo unspecified),/,.
COc1ccc(-c2nc(C3CC3)nc3c2CCN(Cc2ccnn2C)CC3)cc1,.,?
O=C(c1ccccc1)N1CCCC2(CN[S+](=O)([O-])c3cccnc3N2)C1 (stereo unspecified),.,/
COC1CCN(c2ccc(C(=O)N3CCC(N4CCOCC4)CC3)cn2)CC1,.,.
N#Cc1ccc(CN2C[C@@H]3C(=O)N(CCN4CCc5ccccc5C4)C(=O)[C@@H]3C2)cc1,.,25µM
CCn1nccc1C(=O)N1CCC(Cc2ccc(CCC(=O)NC3CC3)cc2)CC1,.,/
c1ccc2cc(-c3noc([C@@H]4Cc5nc[nH]c5CN4CC4CCCCC4)n3)ccc2c1,.,28µM
COC1CCCN(c2ncccc2-c2cc(-c3ccccc3)nc3c(C)noc23)C1 (stereo unspecified),.,40µM
Cc1ccnc(NC(=O)C2c3ccccc3C(=O)N(CC(C)C)C23CCCC3)c1 (stereo unspecified),.,22.4µM
Cc1cn2nc(C(=O)N3CCN(c4ccccn4)CC3)cc2c(N2CCCC2)n1,.,25µM
COc1cccc(-c2noc(-c3ccc(S(=O)(=O)N4CCCC4)o3)n2)c1,/,.
CC1(C(=O)N2CCN(c3ccccn3)CC2)CCCCC(=O)N1 (stereo unspecified),.,18µM
CN(Cc1ccccc1)S(=O)(=O)c1ccc(NC(=O)CN2CCN(c3ccccc3O)CC2)cc1,/,.
O=C(NCCc1cnc[nH]1)c1ccc(-c2ncc3cnc(-c4ccccc4)cn23)cc1,.,/
Cc1nc(C)n(CCCNc2nccc(-c3ccccn3)n2)n1,.,22µM
O=C(NCC1CC1)c1nc2c(o1)CCN(Cc1ccc(F)cc1F)CC2,.,.
CCOc1ccc2nc(NC(=O)CCNC(=O)c3ccccc3Cl)sc2c1,/,.
Cc1noc(C)c1-c1cc2cc(C(C)C)oc2c(N2CCS(=O)(=O)CC2)n1,.,32µM
Cc1cccc(-c2noc([C@@H]3Cc4nc[nH]c4CN3Cc3ccc(C(=O)O)cc3)n2)c1,.,32µM
O=C(NC1CCC(O)CC1)c1ccc(-c2ncc3cnc(-c4cccc(F)c4)cn23)cc1 (stereo unspecified),.,22µM
SMILES,IP6K1 inhibitor,KDM5B inhibitor
COc1ccccc1-c1nc(C(=O)N2CCOCC2)n2ccncc12,.,100µM
COc1ccccc1CN1CCc2nc(C(=O)Nc3ccc(Cl)cc3)oc2CC1,.,35µM
Cc1cc(C)c(NC(=O)CC2CCCC2)c(C)c1,/,.
CC1(C(=O)N2CCC(c3ccccc3)CC2)CCOCC1,.,.
CCc1n[nH]c(CC2CCN(C(=O)Nc3ccc4c(c3)OCCO4)CC2)n1,.,22µM
Cc1noc2c(-c3cccnc3NCCN(C)C)cc(-c3ccccc3)nc12,.,?
C[S+](=O)([O-])c1ccc(-c2nccc3c(=O)cc(-c4cccnc4)oc23)cc1,.,35.5µM
COc1cc(-c2cc(-c3ccccc3)nc3c(C)noc23)ccn1,.,?
COc1ccc(NC(=O)C2(C)CCc3cnc(N4CCOCC4)nc32)cc1 (stereo unspecified),.,39.8µM
O=C(O)Cn1ccc2cc(OCCc3cccc(-c4ccc(Cl)cc4)c3)cnc21,.,35µM
CCCCn1c(=O)[nH]c(=O)c2c1nc(COC(=O)c1ccc(C)cc1)n2CCC,/,.
O=C(NC1CCCC1)c1cc2n(n1)CC(c1ccc3c(c1)OCO3)OC2 (stereo unspecified),.,?
CSc1ccc(-c2cccc(C(=O)NCCNC(=O)c3ccccc3C)c2)cc1,.,/
COc1cccc(-c2ccc(C(=O)N3CCC(NC(=O)Nc4ccc(Cl)cc4)CC3)cc2)c1,.,/
CCCC1=C(C(=O)OCC)C(c2cccc3ccccc23)C(C#N)=C(N)O1 (stereo unspecified),/,.
O=C(Nc1ccc(F)cc1)C1CCc2nnc(-c3cccc(C(F)(F)F)c3)n21 (stereo unspecified),.,/
C#CCNC(=O)c1cc(-c2ccc([S+](C)(=O)[O-])cc2)nc2c1cnn2C,.,32µM
CCOc1ccccc1C(=O)NCc1nnc2cc(-c3nc(CC)no3)ccn12,.,28.2µM
O=C(Nc1ccccc1)c1ccc2c(c1)OCCN(c1ccccc1)C2,.,28.2µM
COCCN1C(=O)c2ccccc2C(C(=O)NCc2ccccc2Cl)C12CCCC2 (stereo unspecified),.,?
CCN(CC)c1ccc(/C=N/NC(=S)Nc2cccc(C)c2)cc1,/,.
CCOc1ccc(NC(=O)Cn2cnc3c(nnn3Cc3ccc(C)cc3)c2=O)cc1,/,.
O=C(c1ccncc1)N1CC2CCC(C1)N2Cc1ccc(-c2cccs2)cc1,.,79µM
COc1ccc(-c2cc3nc4c(c(=O)n3[nH]2)CN(C(=O)c2n[nH]c3c2CCCCCC3)CC4)cc1,.,?
O=C(Nc1nccs1)c1sccc1-c1ccccc1,/,.
SMILES,IP6K1 inhibitor,KDM5B inhibitor
CN(C)c1ccc(-c2ccnc(N[C@H]3CO[C@H]4[C@@H]3OC[C@H]4OC(=O)NC3CCCCC3)n2)cc1,.,32µM
Cn1ncc2c(C(=O)NCC(=O)OC(C)(C)C)cc(-c3ccccc3C(F)(F)F)nc21,.,/
COc1ccccc1-c1cc(NC(=O)CCC2CCCO2)n[nH]1 (stereo unspecified),/,.
COc1ccc(N2CC3CCC(C2)N3Cc2cccc(-c3cccs3)c2)cc1,.,.
Cc1cccc(/C=C/C(=O)O)c1,/,.
Cc1ccc2nc(C3CCCN(Cc4cccc(-c5cccs5)c4)C3)[nH]c(=O)c2c1 (stereo unspecified),.,?
O=C(Cc1ccc(F)cc1)N1CCN(c2nccc(Nc3ccccc3F)n2)CC1,.,/
O=C1CC(c2noc(-c3ccc4c(c3)OCO4)n2)CN1c1ccc(F)cc1 (stereo unspecified),.,28.2µM
Cc1nnc2ccc(N3CCCC(NC(=O)c4cccc(C(F)(F)F)c4)C3)nn12 (stereo unspecified),.,/
O=C(NCCc1ccccc1F)c1ccncc1,/,.
COc1cccc(-c2cc3c(=O)n(CCNC(=O)c4ccccc4Cl)ccn3n2)c1,.,.
CC(C)c1nc2c(c(-c3ccc(Cl)cc3)n1)CCN(Cc1ccc(C#N)cc1)CC2,.,?
COc1ccc(OCC(=O)Nc2cc(-c3ccccc3)no2)cc1,/,.
COc1cc(OC)cc(-c2nn(-c3ccc(C)cc3C)c(OC(C)=O)c2-c2ccc(NC(C)=O)cc2)c1,.,?
O=C(c1ccc(-c2ccc(N3CCCCC3)nc2)cc1)N1CCCC1,.,28µM
O=C(CCc1ccnc(N2CCOCC2)c1)Nc1ccc2c(c1)OCO2,.,?
CC1(CNc2ccccc2)COc2ccc(C(=O)NCCc3ccccn3)cc2N1 (stereo unspecified),.,22µM
O=C(O)/C=C/c1ccc(F)c(Cl)c1,/,.
O=C(NCc1ccccc1)c1nc2c(o1)CCN(Cc1ccc(F)cc1F)CC2,.,?
Cc1ccc2oc(-c3ccc4ccccc4c3)c(C)c(=O)c2c1,/,.

# Source: PubChem BioAssay
